Hits are enriched below; roughly 6.8% of the tested compounds scored in any of these assays.
MK inhibit – blocks S. pneumoniae mevalonate kinase; 0.48% of 65,000 active; AID 555; purified MK, PK/LDH-coupled NADH absorbance 340 nm; inhibition, % at 10 µM;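 active = ranked among the strongest by inhibition in the single 10 µM screen, a fixed top-ranked set picked for dose follow-up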
Autofluor 339 – intrinsic fluorescence of library compounds, ex339/em460 – biochemical, MLSMR library, data from DPM-DC assay, artefact control, profiling panel; compound autofluorescence, ex339/em460 nm, NADH buffer; stronger effect = higher value; 1 = no-compound wells, NADH background; fluorescence fold increase at 10 µM; 5.5% of 65,000 active;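 active = at 10 µM, mean starting fluorescence two-fold or more over control wells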;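 also: signal is the first read of a kinetic run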
PMK inhibit – S. pneumoniae PMK inhibition; purified PMK, PK/LDH-coupled NADH absorbance 340 nm; inhibition, % at 10 µM; 0.49% of 65,000 active; AID 539;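 active = top-ranked compounds by inhibition in the single 10 µM screen, taking a fixed number of the strongest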
DPM-DC inhibit – S. pneumoniae DPM-DC inhibition. purified DPM-DC, PK/LDH coupled NADH fluorescence. calls only at 10 µM. 0.49% of 65,000 active. AID 556;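 active = the 320 compounds with the highest percent inhibition in the single-dose primary screen, excluding strongly autofluorescent ones, cut at about 32% in these data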;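 also: kinetic rate of NADH fluorescence loss reporting ADP formed by the decarboxylase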
Abs 340nm – absorbance at 340 nm | 65,000 tested, under 10 active | AID 708 | compound absorbance at 340 nm, fold over control | fold change at 10 µM;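 active = at 10 µM dose, initial 340 nm absorbance at least 2 fold that of control wells; inactive = change under 2 fold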;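 also: initial absorbance extrapolated from kinetic A340 decline of NADH oxidation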
NADH enzymes – inhibitors of enzymes used to reach an NAD/NADH endpoint. coupled PK/LDH NADH assays, four targets. IC50, µM (series often up to 10 µM). 0.02% of 65,000 active. AID 774;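 active = single-dose screening hits from any of four coupled enzyme assays that gave an IC50 when retested across doses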;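 also: the DPM-DC format reads NADH fluorescence rather than 340 nm absorbance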
Each line names hits and unclear results; the compound was inactive in the other large screens; [ ] = remark or other dose.

CN1C(=O)C2(N=c3ccccc3=N2)c2ccccc21	Autofluor 339 2.1 (not shown: DPM-DC inhibit)
COCc1cc(C)nc(NC2CCCCC2)c1C#N	Autofluor 339 3.7 (not shown: DPM-DC inhibit)
O=C(CN1C(=O)CC(c2ccccc2)=Nc2ccccc21)NCc1ccco1	none
O=C(Cn1c(=O)oc2cc(S(=O)(=O)N3CCCC3)ccc21)Nc1ccc(C(F)(F)F)cc1	none
Cc1cccc(CNC(=O)c2ccccc2N)c1	Autofluor 339 3.6 (not shown: DPM-DC inhibit)
Cc1cc(C(=O)OCCO)c(C#N)c(N)n1	Autofluor 339 2.9 (not shown: DPM-DC inhibit)
COc1ccc(NC(=O)c2oc3ccccc3c2C)c(OC)c1	none
CCn1cc(C(=O)O)c(=O)c2cc(F)c(N3CCNCC3)cc21	Autofluor 339 2.5 (not shown: DPM-DC inhibit)
COc1ccccc1C(=O)Nc1ccc2oc(-c3ccc(F)cc3)nc2c1	Autofluor 339 2.2 (not shown: DPM-DC inhibit)
O=C(c1ccco1)N1CCN(c2ncnc3c2[nH]c2ccc(Br)cc23)CC1	none
COc1cc2c(cc1NCc1ccccn1)oc1ccccc12	Autofluor 339 2.4 (not shown: DPM-DC inhibit)
CCOC(=O)c1cnc(SCC(=O)N2CCN(C(=O)c3ccco3)CC2)nc1N	PMK inhibit 25
CN(Cc1ccccc1)Cc1nc2c(c(=O)n(C)c(=O)n2C)n1Cc1ccccc1Cl	none
Nc1c(C(=O)CCC(=O)O)oc2ccc(Cl)cc12	none
OCCN(CCO)c1ncnc2c1sc1nc(N3CCOCC3)c3c(c12)CCCC3	none
Cc1cc(N2CCC(C)CC2)nc2ccc(N3C(=O)CCC3=O)cc12	Autofluor 339 5 (not shown: DPM-DC inhibit)
CCOC(=O)c1nn(-c2ccccc2C)c(=O)c(C#N)c1C	none
O=C(CSc1nc2ncccc2[nH]1)c1ccc(F)cc1	none
COc1cccc(-c2cn3nc(C)c(C)nc3n2)c1	Autofluor 339 3.1
O=c1c2c(nc3cc(-c4ccccc4)[nH]n13)CCC2	Autofluor 339 3.4
CCOC(=O)C1=C(C)NC(C)=C(C(=O)OC)C1c1cccc([N+](=O)[O-])c1 (centres undefined)	none
CC(OC(=O)c1cc2sccc2n1C)C(=O)NCC1CCCO1 (centres undefined)	none
CCOC(=O)c1cc2sc(C)cc2n1CC(=O)N1CCN(C(=O)c2ccco2)CC1	MK inhibit 42
O=c1c2nnn(Cc3ccc(Cl)cc3)c2ncn1Cc1ccc(F)cc1	none
Cc1occc1-c1nnc(SCC(=O)Nc2ccccc2)n1C(C)c1ccccc1 (centres undefined)	none
C=CCOC(=O)Nc1c(C(=O)OC)[nH]c2ccccc12	none
COc1ccc(C(=O)NCCn2ccc3ccccc32)cc1	none
CC1CCCCC1NC(=O)COC(=O)c1ccc(S(=O)(=O)N2CCOCC2)cc1 (centres undefined)	none
CCOC(=O)CSc1nc(N)c2c3c(sc2n1)CCCC3	none
O=C(NCCCN1CCN(CCCNC(=O)c2ccc3c(c2)OCO3)CC1)c1ccc2c(c1)OCO2	none
Cc1cc(C)n(CCCNCC(O)c2ccccc2)n1 (centres undefined)	MK inhibit 53
Cc1cc(C)n(-c2nc3sc4c(c3c3nnc(SCC(N)=O)n23)CC(C)(C)OC4)n1	Autofluor 339 2.7
COc1ccc(CSc2nnc(C)n2N)cc1	none
CCN1CCN(C(=O)c2cn(CCOC)c(=O)c3c2c2ccccc2n3C)CC1	Autofluor 339 2.8
CCOC(=O)CC1C(=O)NCCN1C(=O)c1cc2c(=O)n3cccc(C)c3nc2s1 (centres undefined)	Autofluor 339 2.1 (not shown: DPM-DC inhibit)
CCOC(=O)c1cccnc1SC(CC)C(=O)N1CCOCC1 (centres undefined)	none
CCOC(=O)C1CCN(C(=O)Nc2ccc3oc(C)nc3c2)CC1	none
O=C(COn1nnc2ccccc21)NCC1CCCCC1	none
CSc1nc(NC(C)(C)C)nc(Oc2ccc(=O)[nH]n2)n1	none
CCNC(=O)NC(=O)C(C)OC(=O)c1cccnc1SC (centres undefined)	none
COC(=O)c1ccc(CSc2ncnc3c2sc2nc(N4CCOCC4)c4c(c23)CCCC4)o1	Autofluor 339 2.11 (not shown: DPM-DC inhibit)
CC1CCC(NC(=O)CN2C(=O)C3CCCN3c3ncc(Cl)cc32)CC1 (centres undefined)	Autofluor 339 2.3
COc1ccc(S(=O)(=O)N2CCN(C3CCCCCCC3)CC2)cc1	PMK inhibit 29
NC(=O)c1nn(-c2ccccc2)nc1N	Autofluor 339 3.9 (not shown: DPM-DC inhibit)
CCCCN(C)C(=O)C1CCN(CCCc2ccccc2)CC1	none
Cc1cc(-n2c(=O)c(C#N)cc3c(=O)n4ccccc4nc32)no1	Autofluor 339 3.8 (not shown: DPM-DC inhibit)
CC(=O)C(C)Oc1cc(C)cc2oc(=O)c(C)c(C)c12 (centres undefined)	Autofluor 339 3.6 (not shown: DPM-DC inhibit)
CCc1ccc(S(=O)(=O)NCCc2cn3ccsc3n2)s1	none
COc1ccccc1NC(=O)c1ccccc1NS(=O)(=O)N1CCCC1	none
CC(=O)CC(C)(C)n1nnc(-c2ccccc2)n1	none
CC1(C)CCCN(C(=O)c2coc(=O)c(Br)c2)C1	Autofluor 339 3.7 (not shown: DPM-DC inhibit)
COc1cccc(NC(=O)CCS(=O)(=O)c2cccs2)c1	none
N#Cc1nc(Cc2cccc3ccccc23)oc1N1CCC(C(N)=O)CC1	none
Cc1coc2cc3oc(=O)c4c(c3cc12)CCC4	Autofluor 339 2.8, DPM-DC inhibit active[may fluoresce]
CCCCn1cnc2c(cnn2-c2ccc(Cl)cc2)c1=O	none
CCN(CC)S(=O)(=O)c1ccc2c3c(cccc13)C(=O)N2	Autofluor 339 2.2 (not shown: DPM-DC inhibit)
CCN(C(=O)c1cn(CC)c(=O)c2cc(OC)c(OC)cc12)c1ccccc1C	none
COC(=O)c1[nH]c2cccc(OC)c2c1NC(=O)CN1CCN(c2cccc(OC)c2)C(C)C1 (centres undefined)	Autofluor 339 3
c1ccc(-c2nc3nc4ccccc4nc3n2Cc2ccco2)cc1	none
OCCCc1nc2n(n1)C(c1cccs1)C=C(c1ccccc1)N2 (centres undefined)	Autofluor 339 2.1 (not shown: DPM-DC inhibit)
Cc1ccc2[nH]c3c(N4CCCCCC4)ncnc3c2c1	none
CCOC(=O)c1c(C)oc2ccc(NS(=O)(=O)c3ccc4c5c(cccc35)C(=O)N4)cc12	none
CCc1nc(NCC2CCCO2)c(C#N)c2c1COC(C)(C)C2 (centres undefined)	Autofluor 339 2.3 (not shown: DPM-DC inhibit)
Fc1ccccc1OCCCN1CCOCC1	MK inhibit 52
CC1(C)CC(=O)C(C(C2=C(O)CC(C)(C)CC2=O)c2cccnc2)C(=O)C1 (centres undefined)	none
COC(=O)c1cc(-c2c(C)oc3cc(O)ccc3c2=O)c(C)o1	Autofluor 339 2.4 (not shown: DPM-DC inhibit)
CCCCNc1cc(NC(C)=O)cc2cc(OC)c(OC)cc12	Autofluor 339 2.1 (not shown: DPM-DC inhibit)
O=c1[nH]c(NCCCO)nc2c1C1(CCCC1)Cc1ccccc1-2	Autofluor 339 2.1 (not shown: DPM-DC inhibit)
Cc1nc(NCc2ccco2)c2c3c(sc2n1)CCC3	none

Screens (PubChem BioAssay)
